Screening results from PubChem.
In the library only some 4% were active in any assay of this set; here they are far more common.
Gli-Sufu antag = blocks Gli-Sufu signaling in a luciferase reporter; AID 588413; Sufu-KO-LIGHT fibroblasts, Gli luciferase reporter luminescence; inhibition, % at 5 µM; 0.74% of 340,000 active;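 active = inhibition above about 55%, limit read from the data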;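 also: 0% = DMSO-treated cells and 100% = wells with medium but no cells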
Mdm2-MdmX inh = inhibitors of human Mdm2/MdmX interaction; inhibition, % at 8 µM; SaOS-2 split-luciferase Mdm2/MdmX complementation, luminescence; AID 485346; 3% of 330,000 active; O15151+Q00987;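 active = inhibition of at least 50% at 8 µM in the primary screen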
Target sequence (O15151 whole entry, looked up): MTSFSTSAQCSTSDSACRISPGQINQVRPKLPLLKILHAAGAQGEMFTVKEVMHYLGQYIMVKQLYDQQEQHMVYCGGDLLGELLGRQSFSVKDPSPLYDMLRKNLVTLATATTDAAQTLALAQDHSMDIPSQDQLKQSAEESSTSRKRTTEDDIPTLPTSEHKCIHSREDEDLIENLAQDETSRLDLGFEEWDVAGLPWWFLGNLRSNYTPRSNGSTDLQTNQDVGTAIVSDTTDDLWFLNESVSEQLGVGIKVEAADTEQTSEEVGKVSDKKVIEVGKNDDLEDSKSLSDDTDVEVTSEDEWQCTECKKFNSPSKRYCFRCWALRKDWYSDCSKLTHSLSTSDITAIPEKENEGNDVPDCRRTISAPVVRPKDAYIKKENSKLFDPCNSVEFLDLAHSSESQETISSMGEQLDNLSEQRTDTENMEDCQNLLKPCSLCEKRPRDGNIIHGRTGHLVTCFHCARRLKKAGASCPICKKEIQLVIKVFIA
Target sequence (Q00987 whole entry, looked up): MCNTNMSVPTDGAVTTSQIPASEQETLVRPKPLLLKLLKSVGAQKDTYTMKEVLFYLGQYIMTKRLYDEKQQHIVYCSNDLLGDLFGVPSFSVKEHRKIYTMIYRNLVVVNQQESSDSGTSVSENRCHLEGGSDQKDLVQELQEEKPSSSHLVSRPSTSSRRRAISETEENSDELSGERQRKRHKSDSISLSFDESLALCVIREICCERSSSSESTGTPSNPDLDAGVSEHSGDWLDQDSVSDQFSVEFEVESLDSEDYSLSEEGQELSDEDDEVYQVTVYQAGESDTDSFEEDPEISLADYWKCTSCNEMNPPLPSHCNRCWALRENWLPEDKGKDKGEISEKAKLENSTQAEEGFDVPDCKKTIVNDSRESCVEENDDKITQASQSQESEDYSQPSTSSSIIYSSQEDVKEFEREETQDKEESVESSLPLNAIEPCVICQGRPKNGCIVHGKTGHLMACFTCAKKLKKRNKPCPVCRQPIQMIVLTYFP
697 NFkB inh = inhibitors of the PMA/ionomycin-induced NF-kB reporter in 697 B cells. 0.33% of 330,000 active. inhibition, % at 4 µM. 697 B-cell NF-kB luciferase reporter, 16 h. AID 435022; in the data active = inhibition above about 35%
Jurkat NFkB inh = inhibitors of the PMA/ionomycin-induced NF-kB reporter in Jurkat cells; PMA/ionomycin-induced NF-kB luciferase reporter, luminescence; inhibition, % at 4 µM; 0.53% of 330,000 active; AID 435003; in the data active = inhibition above about 50%
Beta cell apopt = beta cell apoptosis inhibition; 0.8% of 300,000 active; INS-1E cytokine-induced death, ATP luminescence, 48 h; percent of positive-control rescue, neutral wells zero; protection from apoptosis, % (no concentration beside the values);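 active = Every replicate reaches about 75%, or at least half do and their mean reaches it too, limit read from the data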;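 also: 0% = cytokine-treated negative control wells and 100% = positive control rescue; higher means more ATP so stronger rescue from cytokine killing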
Jurkat NFkB conf = lowers PMA/ionomycin-induced NF-kB signal in Jurkat cells; Jurkat NF-kB luciferase, 16 h; shares compounds with Jurkat NFkB inh; inhibition, % at 4 µM; 27% of 2,700 active;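 active = inhibition reaching about 45% at 4 µM in either replicate, limit read from the data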;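 also: plate controls were PMA/ionomycin stimulated DMSO wells for no effect and unstimulated DMSO wells for full effect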
697 NFkB conf = inhibitors of the PMA/ionomycin-induced NF-kB reporter in 697 B cells, retest. 35% of 2,000 active. shares compounds with 697 NFkB inh. 697 B-cell NF-kB luciferase, 16 h. inhibition, % at 4 µM; in the data active = inhibition mostly above about 28%, no sharp cut-off; inactive = mostly below about 22%
Mdm2 MdmX conf = human Mdm2/MdmX binding inhibition, confirmed; inhibition, % at 8 µM; luminescent assay; AID 489028; shares compounds with Mdm2-MdmX inh; 55% of 10,000 active; in the data active = inhibition above about 40%
Full FLuc ctr = inhibits full-length luciferase, flagging false Mdm2/MdmX hits; shares compounds with Mdm2-MdmX inh; SaOS-2 full-length luciferase counterscreen, luminescence; inhibition, % at 8 µM; 77% of 6,200 active;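 active = mean inhibition at 8 µM reaching about 37%, which flags the compound as non-specific, limit read from the data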;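 also: p53-null SaOS-2 cells with luciferase driven by a doxycycline-inducible promoter; compound on cells about two nights before reading with doxycycline added after day one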
* hit, by the source's call; nt = no result shown; + = active, no number.

SMILES | Gli-Sufu antag | Mdm2-MdmX inh | 697 NFkB inh | Jurkat NFkB inh | Beta cell apopt | Jurkat NFkB conf | Mdm2 MdmX conf | Full FLuc ctr | others
C[n+]1c2n(c3ccccc31)N=C(c1cc(C(C)(C)C)c(O)c(C(C)(C)C)c1)CS2 | 89* | 78* | -8 | 52* | 107* | 3 | 75* | 38*
CCOc1cc(CNCCCN2CCOCC2)cc(Br)c1OCC(=O)Nc1cccc(C(F)(F)F)c1 | -1 | 98* | 18 | 60* | 69 | 8 | 71* | 45*
COc1cc(/C=C/c2cccc[n+]2C)ccc1OCC(=O)Nc1ccccc1C | 3 | 14 | 10 | 8 | 0 | nt | nt | nt
O=C1CN(C(=O)c2cccc(Br)c2)c2ccccc2N1 | -7 | 53* | -39 | 52* | 1 | 16 | 62* | 52*
Clc1ccc(CSc2nncn2-c2ccc3c(c2)OCCO3)cc1 | 7 | 51* | -46 | 58* | 0 | 44 | 60* | 48*
CCCCCC(=O)N[C@@H](c1ccccc1)[C@@H](O)C(=O)O[C@H]1C[C@@]2(O)[C@@H](OC(=O)c3ccccc3)C3[C@](C)(C(=O)[C@H](OC(C)=O)C(=C1C)C2(C)C)[C@@H](O)C[C@H]1OC[C@@]31OC(C)=O (some centres not stated) | -4 | 72* | -7 | 72* | 15 | 56* | 74* | 43*
COc1ccc(C2c3ccc4ccccc4c3Oc3ncn(CCN(C)C)c(=N)c32)cc1 (configuration not stated) | 15 | 91* | 19 | 51* | 7 | 4 | 43* | 64*
O=c1c2ccccc2oc2ccc(Oc3ccccc3)cc12 | -125 | -203 | -224 | -160 | -1 | -121 | nt | nt
COc1cccc2c1C(CO)N1C(C#N)C3CC(C(=O)O)C(C1C2)N3C (configuration not stated) | -20 | 100* | 104* | 97* | 2 | 96* | 100* | 52* | 697 NFkB conf=102*
O=C1CC(c2cccc(Cl)c2)c2cc3c(cc2N1)CCC3 (configuration not stated) | 3 | 54* | -60 | 56* | nt | 35 | 58* | 64*
COCCn1c(C)cc(C(=O)COC(=O)c2n[nH]c3ccccc23)c1C | -10 | 19 | -393 | -55 | 7 | nt | nt | nt | 697 NFkB conf=-117
CC(=O)c1ccc2c(c1)C1C=CCC1C(c1cc3c(cc1Br)OCO3)N2 (configuration not stated) | 1 | 67* | -35 | 80* | 12 | 29 | 47* | 57*
CC1CCN(c2ccc3c(c2)S(=O)(=O)c2ccccc2C3=O)CC1 | -90 | -132 | -196 | -211 | 3 | -83 | nt | nt
Oc1ccccc1-c1cc(-c2ccccc2)n[nH]1 | -1 | -205 | -200 | -181 | -3 | -81 | nt | nt
S=C(c1ccc(-c2ccc(Cl)cc2)o1)N1CCCCC1 | -96 | -229 | -181 | -171 | 0 | -102 | nt | nt
N#CCCCC#Cc1ccc2c(c1)COc1c3ccccc3nn1-2 | -60 | 3 | -442 | -193 | 12 | -55 | nt | nt | 697 NFkB conf=-381
N#CC1=C(N)OC2=C(CCc3ccccc32)C1c1ccccc1 (configuration not stated) | 25 | 74* | -37 | 76* | 28 | 8 | 52* | 143*
CCOC(=O)c1ccc(NC(=O)C2CC3CCC2C3)cc1 (configuration not stated) | -92 | -131 | -164 | -154 | nt | -116 | nt | nt
OC(COc1ccc(OCC(O)CN2CCCCC2)cc1)CN1CCCCC1 (configuration not stated) | 6 | 13 | 1 | -36 | -6 | nt | nt | nt
CCOc1ccc(S(=O)(=O)N2CCCC(C(=O)N3CCN(c4ccccc4)CC3)C2)cc1 (configuration not stated) | 15 | 3 | -28 | 13 | 4 | nt | nt | nt
COCCn1c(C)cc(C2=NNC(=Nc3ccccc3F)SC2)c1C | 34 | 73* | -27 | 69* | -4 | 88* | 88* | 13
CCOc1ccc(-c2nc(N)ncc2-c2ccc(OC)cc2)c(O)c1 | 2 | 39 | 3 | 0 | -11 | nt | nt | nt
COc1c2c(cc3oc(=O)c4c5ccc(O)cc5oc4c13)OC(C)(C)CC2 | -17 | 81* | -347 | -376 | 7 | -124 | 63* | + | 697 NFkB conf=-377
O=C(Nc1ccon1)c1cc2c(s1)CCCC2 | -81 | -155 | -13 | -157 | 9 | -84 | nt | nt
CC(NCc1ccc(-c2ccccc2)cc1)C(O)c1ccccc1 (configuration not stated) | 27 | 82* | -16 | 55* | 8 | 13 | 63* | 64*
SMILES | Gli-Sufu antag | Mdm2-MdmX inh | 697 NFkB inh | Jurkat NFkB inh | Beta cell apopt | Jurkat NFkB conf | Mdm2 MdmX conf | Full FLuc ctr | others
Cc1ccc(C(=O)Nc2ncc(Cc3ccccc3)s2)o1 | -69 | -104 | -17 | -97 | nt | nt | nt | nt
CCN(CC)CCCNc1ccc(-c2nnc(-c3ccc(OCC(C)C)cc3)o2)cn1 | -5 | 100* | -45 | 60* | 14 | 26 | 88* | 24
O=C(COc1ccc2c(-c3ccccc3)cc(=O)oc2c1)Nc1cccnc1 | -6 | 68* | -48 | 50* | -4 | 48* | 42* | 82*
Cc1ccc(NC(=O)c2ccc3c(c2)OCCO3)cc1C | -151 | -27 | -264 | -84 | 8 | nt | nt | nt | 697 NFkB conf=-368
NCCCNc1nc(N)c([N+](=O)[O-])c(NC2CCCCC2)n1 | 16 | 73* | -66 | 91* | -20 | 20 | 70* | 56*
C/C(=N\Nc1nncc2ccccc12)c1ccc(O)cc1 | -48 | -175 | -298 | -133 | 8 | nt | nt | nt | 697 NFkB conf=-154
COc1cccc(N2CCN(c3ncnc4c3cnn4-c3ccc(C)cc3C)CC2)c1 | 14 | 90* | 22 | 87* | 49 | 70* | 100* | 28
O=C(Nc1ccc(O)cc1)c1c(O)c2c([nH]c1=O)CCCC2 | -58 | -113 | -469 | -95 | nt | nt | nt | nt | 697 NFkB conf=-261
COc1ccc2[nH]c3c(C)c4ccncc4c(C)c3c2c1 | -27 | 100* | -142 | 52* | 100* | 4 | 92* | 7
c1ccc2c(c1)nc1n2CCC1 | 7 | nt | nt | nt | nt | nt | nt | nt
Cc1ccc(NC2CCCN(C(=O)C3CCCC3)C2)cc1C (configuration not stated) | 5 | 18 | 6 | -1 | 0 | nt | nt | nt
O=C(/C=C/c1ccccc1)Nc1cccc(C(=O)NC2CC2)c1 | -57 | nt | nt | nt | nt | nt | nt | nt
COc1cccc(N2CCN(C(=O)c3ccc(CS(=O)c4ccc(C)cc4)o3)CC2)c1 (configuration not stated) | 30 | 58* | 20 | 53* | 16 | 8 | 52* | 61*
COc1cc(C2C(C#N)=C(N)Oc3cc(O)ccc32)cc(OC)c1OC (configuration not stated) | 26 | 65* | -18 | 53* | -8 | 10 | 67* | 67*
Clc1ccccc1CN(Cc1ccccc1)c1ncnc2nc[nH]c12 | 2 | 9 | -31 | -14 | -3 | nt | nt | nt
CN(Cc1ccccc1)C(=O)COC(=O)c1ccccc1SCC(=O)N1CCCC1 | 11 | 32 | 6 | -1 | nt | nt | nt | nt
